Test results as given in the OligoGym collection.

Target: CXCL1
Assay: pooled miR-30 sensor sort-seq; sequence = guide strand
Conditions: shRNA
Note: reference of the scale not given here.

| Sequence | sensor-assay potency score (higher = more potent) |
| --- | --- |
| TTGAGGCAAGCTTTCCGCCCAT | -0.645 |
| TTCCGCCCATTCTTGAGTGTGG | -0.98 |
| ACACTTTGGATGTTCTTGGGGT | -0.0598 |
| TGAGGCAAGCTTTCCGCCCATT | -1.55 |
| TTCACGTTCACACTTTGGATGT | -1.04 |
| TCGATGATTTTCTTAACTATGG | -1.57 |

Target: CXCL3
Assay: as above
Conditions: shRNA

| Sequence | sensor-assay potency score (higher = more potent) |
| --- | --- |
| TTGTTCAGTATCTTTTCGATGA | -0.149 |
| ATGATTTTCTGAACCATGGGGG | -0.165 |
| TAAATAATCAGGACTGAGCTAT | -0.218 |
| TTCGATGATTTTCTGAACCATG | -0.954 |
| TGAGACAAGCTTTCTTCCCATT | -1.23 |
| TACATAAATAAGTAGAACCCTC | -0.724 |
| TTTCTTCCCATTCTTGAGTGTG | -0.403 |
| TAAATAAGTAGAACCCTCGTAA | -0.0177 |
| TAGTCAAACACATTAAGTCCTT | -0.625 |
| TTTGATGAAACACACTCACATC | -1.05 |
| TGCAGTGTCTGCAAGCACTGGC | 0.137 |
| TTGAGACAAGCTTTCTTCCCAT | 0.654 |

Target: CXorf40A
Assay: as above
Conditions: shRNA

| Sequence | sensor-assay potency score (higher = more potent) |
| --- | --- |
| TCAGGTTGGTCAGTACAGCTTG | 0.439 |
| TCCACCAGCAGCTCCCGCCAGG | -1.9 |
| TTCAGGTTGGTCAGTACAGCTT | -0.578 |
| TCAGTACAGCTTGATTTTCTAG | -0.864 |
| TACAGCTTGATTTTCTAGTTCC | 0.219 |
| TTGGTCAGTACAGCTTGATTTT | -1.4 |

Target: CXorf41
Assay: as above
Conditions: shRNA

| Sequence | sensor-assay potency score (higher = more potent) |
| --- | --- |
| TTGAGCTCTTCTATTTGGGGTG | 0.00833 |
| TAACATCCCACATATCATCATA | -1.24 |
| TATCATCATATTCTGCTCCTTC | 0.467 |
| TTATCAACAGCTTCTTCTGAGG | -1.2 |
| TTAGCCACTAGTTCACTGCAAC | -0.799 |
| TTCTTCAGGATTAAGTAGCTTA | 0.137 |
| TTTATTACCTGTATATTCCAGA | 0.269 |
| TATATCTTCAGTTCCCACCTGC | 0.748 |
| TAACTCTCTTTTCATAGTCATA | -1.66 |
| TTCAATTATGTAATTGACCATG | -1.17 |
| TAACTGAAGAAACACTCTCAAA | -1.54 |
| TAGTTCACTGCAACAACCTGTT | -0.276 |

Target: CXorf56
Assay: as above
Conditions: shRNA

| Sequence | sensor-assay potency score (higher = more potent) |
| --- | --- |
| TTCATTTTCGCTTTCTTGGCTT | 0.484 |
| TACTGCTCCATCCACAATGAAG | -1.81 |
| TTGCCCATGTCTTTGGTCCGTT | -0.538 |
| TATGAGTCAGCAACTTCCCTAG | 0.0765 |
